# GLS inh: blocks human kidney-isoform glutaminase activity; Potency, µM (series often up to 45.5 µM), for inactives: at the highest dose activity change, negative = inhibition, actives largely listed as inhibitors; O94925; GLS enzymatic activity, qHTS titration; 410,000 compounds, 0.21% hits; AID 624170; further: on the % scale 0 is the no-effect control and ±100 the full control effect
#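 hKGA; 45 mM KH2PO4 pH 8.2 + 0.02% Tween-20; cpd via pin tool; 1 mM Gln soln; GluOx/HRP/Amplex Red; RT 30 min; fluor. t0 & final.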
# PTHR1 agonist: PTHR1 (human) receptor agonism. Potency, µM (titrated, usually from 115 µM), inactives show top-dose activation, actives largely listed as activators. 410,000 compounds, 0.075% hits. AID 743266. HEK293 GP2 PTHR1 cells, GloSensor cAMP luminescence, 1 h; further: nearly all actives have a fitted effect of over 55% in size
#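 HEK-293-derived GP2 cells expressing PTHR1 and a GloSensor cAMP reporter, 3,000/well, plated overnight, given luciferin plus IBMX (each 0.5 mM as added) for 1 h at 37 °C, then compound for 1 h at 37 °C. Luminescence was read after 15 min at room temperature.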
# GLP1R inv ag: acts as inverse agonist at human GLP-1 receptor; P43220; HEK293 GLP-1R CRE-luciferase, luminescence, 24 h; GLP-1R form is constitutively active; Potency, µM (titrated, usually from 38.3 µM), inactives show top-dose activity change, negative = inhibition, hits mostly inhibitors; 410,000 compounds, 1.6% hits; further: on the % scale 0 is the no-effect control and ±100 the full control effect; nearly all actives have a fitted effect of over 55% in size
#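 HEK293 cells stably co-expressing a cAMP-responsive luciferase reporter and constitutively active GLP-1R were seeded, incubated 12 h, then exposed to compounds for 24 h at 37 C. Luminescence was read 12 min after detection reagent; inverse agonists lower signal.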
# Glioma ERSR ind: ER stress response induction in glioma; U87-MG GRP78 promoter luciferase reporter, 16 h; Potency, µM, for inactives: top-dose activation, hits mostly activators; 420,000 compounds, 0.02% hits; AID 602332; further: series mostly up to about 76 µM; % of control where 0% means no effect; nearly all actives have a fitted effect of over 35% in size
#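 Stably transfected U87-MG human glioma cells carrying a GRP78-based luminescent sensor were seeded at 1000 cells/well, pin-dosed with compounds and incubated 16 h. Luciferase reagent was then added, and end-point luminescence was read after 10 min at room temperature.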
# ALOX12 inh: blocks human arachidonate 12S-lipoxygenase. P18054. purified 12hLO, xylenol orange hydroperoxide absorbance. Potency, µM (top dose mostly 108 µM), for inactives: at the top dose activity change, negative = inhibition, most hits filed as inhibitors. 580,000 compounds, 1.1% hits. AID 1671190; further: on the % scale 0 is the no-effect control and ±100 the full control effect
# Target sequence (P18054 whole entry, looked up): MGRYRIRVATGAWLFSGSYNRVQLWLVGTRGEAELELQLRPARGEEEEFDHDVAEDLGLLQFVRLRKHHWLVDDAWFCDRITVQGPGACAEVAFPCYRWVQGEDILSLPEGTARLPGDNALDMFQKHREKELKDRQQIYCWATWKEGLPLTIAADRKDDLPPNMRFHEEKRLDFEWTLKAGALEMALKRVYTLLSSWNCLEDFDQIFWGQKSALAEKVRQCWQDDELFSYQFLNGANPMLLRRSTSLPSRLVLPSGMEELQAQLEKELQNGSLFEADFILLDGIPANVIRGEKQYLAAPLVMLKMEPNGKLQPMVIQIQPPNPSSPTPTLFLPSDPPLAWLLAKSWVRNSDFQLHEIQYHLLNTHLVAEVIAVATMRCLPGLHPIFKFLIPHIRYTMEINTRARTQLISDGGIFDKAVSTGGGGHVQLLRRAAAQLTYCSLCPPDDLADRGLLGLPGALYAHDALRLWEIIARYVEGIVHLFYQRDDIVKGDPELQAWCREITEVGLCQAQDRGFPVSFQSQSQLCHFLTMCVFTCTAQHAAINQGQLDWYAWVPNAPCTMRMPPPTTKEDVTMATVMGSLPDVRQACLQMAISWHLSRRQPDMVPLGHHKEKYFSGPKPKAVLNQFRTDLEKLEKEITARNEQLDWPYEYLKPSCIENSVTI
#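 Purified human 12hLO (150 nM final) in 25 mM Hepes, 0.01% Triton X-100, pH 7.0 was preincubated 15 min at room temperature with compound. Then 40 uM arachidonic acid was added, 30 min. Hydroperoxide was read by Fe-XO absorbance ratio 573/405 nm.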
# GLP-1R agonist: GLP-1 receptor (human) agonism | P43220 | HEK293 GLP-1R CRE-luciferase, luminescence, 4-6 h; cells express a hypersensitive GLP-1R form | Potency, µM (series often up to 45.6 µM), without a hit: at the top dose activation, hits mostly activators | 380,000 compounds, 0.007% hits | AID 624172; further: % of control where 0% means no effect
# An asterisk follows results filed as active; i = inactive; ? = inconclusive; / = not tested or not shown; [ ] = remark or other dose. Shown are actives, neighbours in structure and some others; about 2.3% of the full set was active somewhere. The call rests on the fitted dose curve; in most records, active means well fitted curve in the direction sought with a large enough effect; inconclusive means small, poorly fitted or top-dose-only effect, or another doubt; inactive means no such curve, though single readings can be large; an effect the other way counts as inactive or inconclusive. Potency means the concentration at half of the fitted maximal effect.
SMILES,GLS inh,PTHR1 agonist,GLP1R inv ag,Glioma ERSR ind,ALOX12 inh,GLP-1R agonist
Cn1c(=O)c2ccccc2n2c(=S)[nH]nc12,10µM*,-1.0%,2.5%,6.2%,?,-0.1%
CC1C/C(=N\NC(=S)NC(C)C)CC(C)(C)C1 (stereo unspecified),17.6%,i,4.47µM*,-3.0%,?,-6.2%
COC(=O)c1cc(NCc2cccc3ccccc23)ccc1N1CCOCC1,/,/,/,/,-4.1%,/
COc1ccccc1C(=O)NC1CC2CCC1C2 (stereo unspecified),/,/,/,/,-39.5%,/
CSC(C)C(=O)Nc1cccc(I)c1 (stereo unspecified),/,/,/,/,24.9%,/
CN1CCN(CCCNC(=O)c2ccc(/C=C3\Sc4ccccc4N(Cc4ccc(F)cc4)C3=O)cc2)CC1,-2.3%,-0.5%,10µM*,-9.8%,2.1%,-4.6%
COc1ccccc1NS(=O)(=O)c1ccc(C)c(C(=O)NC2CCN(Cc3ccccc3)CC2)c1,0.2%,-30.8%,11.2µM*,-2.9%,1.7%,-11.7%
COc1cc(C2NCC(c3ccc(Cl)cc3Cl)c3c2[nH]c2ccccc32)cc(OC)c1OC (stereo unspecified),-8.0%,22.8%,?,-3.3%,28.2µM*,-0.9%
CC(C)N(C(=O)CSc1nc2ccccc2n1Cc1ccccc1F)C(C)C,-3.0%,-26.4%,2.24µM*,-4.6%,-8.5%,4.4%
O=c1c2cccc(Cl)c2nc2n1Cc1ccccc1-2,12.6µM*,i,22.5%,8.2%,?,1.3%
COc1ccc(C2c3ccc4ccccc4c3Oc3ncn(CCO)c(=N)c32)cc1 (stereo unspecified),4.0%,-11.7%,?,-6.2%,/,14.1%
CC1(OC(=O)C2CCCC2)C(=O)C=C2C=C(c3ccsc3)N(c3ccccc3)C=C2C1=O (stereo unspecified),-1.4%,-13.3%,-10.7%,-2.0%,12.6µM*,-1.0%
Cc1noc(C)c1C(=O)OCC(=O)Nc1ccc(C(N)=O)cc1,-2.2%,i,10.8%,-2.2%,2.7%,0.9%
O=[N+]([O-])c1ccc(NC(=S)NCCc2ccc(F)cc2)cc1,8.9%,-25.8%,11.2µM*,-3.0%,?,-12.9%
Cc1cnc(C(=O)NCc2ccc(C)s2)cn1,/,/,/,/,-2.6%,/
Brc1ccc(-c2ccc(-c3nnc(-c4ccco4)o3)o2)cc1,/,/,/,/,14.1µM*,/
COc1ccc(S(=O)(=O)Nc2cc(-c3c(O)ccc4ccccc34)c(O)c3ccccc23)cc1,/,/,/,/,8.63µM*,/
COc1cccc(NC(=O)c2cccc(S(=O)(=O)N3CCN(Cc4ccccc4)CC3)c2)c1,0.3%,-53.0%,6.31µM*,1.0%,-13.4%,5.9%
Cc1cccc(-c2nc3ccccc3c(C)c2C#N)c1,/,/,/,/,-3.6%,/
O=C(Nc1cc(Cl)cc(Cl)c1)C1CC(=O)N(C2CCCC2)C1 (stereo unspecified),-1.6%,i,8.91µM*,-4.1%,-28.3%,2.7%
O=c1c2c([N+](=O)[O-])cc([N+](=O)[O-])cc2sn1Cc1ccccc1,1.78µM*,i,-14.2%,-15.9%,0.794µM*,10.8%
CCCCc1ccc(-c2csc(-c3nc(-c4ccc(CC)cc4)c(C)s3)n2)cc1,/,/,/,/,16.5%,/
Cc1ccccc1-c1cnc2[nH]cc(CC(=O)Nc3cccnc3)c2c1,/,/,/,/,-15.7%[176 µM],/
N#C/C(=C\c1ccc(-c2ccccc2Cl)o1)c1ccc(Cl)cc1,/,/,/,/,4.3%,/
Cc1noc(C)c1C(=O)OCC(=O)Nc1ccc(N2CCOCC2)cc1,25.4%,17.8µM*,0.8%,-1.6%,?,-5.0%
SMILES,GLS inh,PTHR1 agonist,GLP1R inv ag,Glioma ERSR ind,ALOX12 inh,GLP-1R agonist
CCCN1C(=O)c2ccccc2NC1c1ccc(Cl)c(Cl)c1 (stereo unspecified),4.9%,-1.7%,11.2µM*,4.0%,?,2.8%
O=C(Nc1ccncc1)Nc1cccc(Cl)c1,2.5%,-0.6%,?,1.8%,?,-3.8%
Cc1cc(C)cc(NC(=O)C2CCN(c3ncnc4c3sc3ncccc34)CC2)c1,/,/,/,/,-5.0%,/
Cc1sc(NC(=O)c2ccco2)c(C(c2ccc(F)cc2)N2CCN(C)CC2)c1C (stereo unspecified),-0.7%,i,7.08µM*,3.6%,/,-0.4%
Clc1ccc(CNc2ccccc2NCc2ccc(Cl)nc2)cn1,12.6µM*,i,-13.7%[0.307 µM],-3.5%,71.7%,-4.3%
CC(C)c1ccc(NC(=O)c2ccc[n+]([O-])c2)cc1,/,/,/,/,36.4%,/
COc1ccc(C(=O)NC(=S)NNC(=O)c2ccc(NC(C)=O)cc2)cc1Br,1.4%,-11.8%,11.6%,-1.6%,12.6µM*,0.2%
N#Cc1ccc(-c2ccccc2)nc1SCC(=O)Nc1cccc(Cl)c1,/,/,/,/,-0.1%,/
O=C(Nc1cccc(OCC2CCCO2)c1)C1CCN(C(=O)Nc2ccccc2)CC1 (stereo unspecified),/,/,/,/,-6.9%,/
CC(C)(C)CC(C)(C)SSc1n[nH]c(=S)s1,13.8%,-19.9%,30.3%,-2.7%,35.5µM*,-0.5%
O=C1NC(=S)SC1=Cc1cc(Br)ccc1O,3.7%,i,?,1.7%,25.1µM*,-6.1%
CCOC(=O)c1cc(N2CCCCC2)nc2ccccc12,-13.1%,i,7.94µM*,-3.0%,-16.7%,1.3%
O=C(CN1CCN(c2ccccc2)CC1)N1CCc2ccccc21,23.7%,i,-12.8%,13.5%,0.0%,18.1%
CC(NC(=O)CSc1ncnc2ccccc12)c1ccccc1 (stereo unspecified),/,/,/,/,37.5%,/
CCN(C(=O)C(C)Cl)C1CCCCC1 (stereo unspecified),/,/,/,/,-0.4%,/
COC(=O)c1ccc2nc(C[C@@H]3C[C@@H](C(C)C)[C@H](CNC4CCCCC4)C=C3C)[nH]c2c1,/,/,/,/,-15.1%,/
O=C(Nc1cccc(-c2cccc(Cl)c2)c1)C1CCN(Cc2ccc(CO)o2)CC1,0.0%,-16.7%,3.55µM*,-8.4%,0.0%,6.0%
O=C1NC(=S)NC1=Cc1ccc(Cl)cc1Cl,1.2%,-42.6%,9.0%,2.7%,-29.9%,4.4%
CCc1ccc(NC(=O)CN2CCCN(S(=O)(=O)c3ccc(F)cc3)CC2)cc1,-8.4%,-29.8%,5.01µM*,-4.1%,-10.5%,5.4%
OC(CN1CCNCC1)Cn1c2ccc(Br)cc2c2cc(Br)ccc21 (stereo unspecified),/,/,/,/,28.2µM*,/
Cn1cc(CN2CCCC(C(=O)Nc3ccc(-c4cccc(F)c4)cc3)C2)cn1 (stereo unspecified),-3.1%,i,4.47µM*,-3.3%,-11.3%,-1.7%
O=C(c1cc(-c2ccccc2)nc2ccccc12)N1CCc2ccccc2C1,5.9%,i,11.2µM*,-0.7%,-18.0%,-12.2%
COC(=O)c1cc(Sc2c(Cl)cccc2Cl)ccn1,-15.2%,-24.8%,?,5.9%,39.8µM*,8.9%

# Screens as filed in PubChem.
